Source: PubChem BioAssay AID504617 (Sanford-Burnham Center for Chemical Genomics, 2011)
The other results are listed elsewhere or left out. Values without a mark were called inactive. The source made the active and inactive calls.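 The calls were made as follows: active = mean activity change at or below -40%, meaning activation of 40% or more, at 20 µM; inactive = the rest.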

Molecular target: Apoptotic protease-activating factor 1 (Homo sapiens) (UniProt O14727)
Test: enhancers of apoptosome-driven caspase-3 activity – biochemical, fluorescence, DEVD-Rh110, 20 µM, confirmation (AID 504617)
Details: reconstituted apoptosome caspase-3 activity, at 20 µM, hits give low values

Sequence of Apoptotic protease-activating factor 1 (Homo sapiens) (O14727 whole entry, looked up): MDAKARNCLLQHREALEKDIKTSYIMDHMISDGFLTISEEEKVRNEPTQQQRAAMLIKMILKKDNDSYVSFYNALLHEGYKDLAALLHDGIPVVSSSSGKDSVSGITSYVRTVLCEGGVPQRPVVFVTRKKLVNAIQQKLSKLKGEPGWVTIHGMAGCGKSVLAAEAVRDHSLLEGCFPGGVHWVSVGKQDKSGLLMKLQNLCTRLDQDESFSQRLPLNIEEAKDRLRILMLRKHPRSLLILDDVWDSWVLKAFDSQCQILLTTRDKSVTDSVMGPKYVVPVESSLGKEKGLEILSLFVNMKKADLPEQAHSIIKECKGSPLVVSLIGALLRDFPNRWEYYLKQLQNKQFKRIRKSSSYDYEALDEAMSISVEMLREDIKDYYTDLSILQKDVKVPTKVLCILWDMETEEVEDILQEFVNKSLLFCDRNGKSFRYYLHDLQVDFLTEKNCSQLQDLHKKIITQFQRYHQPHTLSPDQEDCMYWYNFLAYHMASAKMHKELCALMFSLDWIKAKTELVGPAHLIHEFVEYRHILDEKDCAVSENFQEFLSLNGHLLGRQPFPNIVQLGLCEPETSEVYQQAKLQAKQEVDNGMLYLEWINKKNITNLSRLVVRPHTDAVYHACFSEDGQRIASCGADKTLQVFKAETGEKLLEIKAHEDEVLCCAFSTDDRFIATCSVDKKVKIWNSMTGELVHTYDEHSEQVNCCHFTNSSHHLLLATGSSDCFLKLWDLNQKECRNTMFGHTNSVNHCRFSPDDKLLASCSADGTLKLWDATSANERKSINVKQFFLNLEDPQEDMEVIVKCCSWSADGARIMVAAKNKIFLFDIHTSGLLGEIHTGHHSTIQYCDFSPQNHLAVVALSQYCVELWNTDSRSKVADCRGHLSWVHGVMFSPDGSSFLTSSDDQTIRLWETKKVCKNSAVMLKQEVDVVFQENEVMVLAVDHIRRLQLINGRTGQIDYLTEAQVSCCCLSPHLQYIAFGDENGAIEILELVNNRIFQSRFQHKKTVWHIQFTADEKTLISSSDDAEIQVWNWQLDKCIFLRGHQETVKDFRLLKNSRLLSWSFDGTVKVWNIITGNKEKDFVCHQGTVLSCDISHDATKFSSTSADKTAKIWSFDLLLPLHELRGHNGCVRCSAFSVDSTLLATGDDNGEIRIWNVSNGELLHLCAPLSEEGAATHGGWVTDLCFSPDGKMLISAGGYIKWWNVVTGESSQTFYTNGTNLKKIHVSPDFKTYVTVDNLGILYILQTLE

Question: `COc1ccc(OCCCC(=O)NCCc2ccccc2)cc1` was tested. Which activity change, negative = activation did it give?
Answer: Its activity change, negative = activation is 4.66%.

Question: With `Cc1nn(CC(=O)Nc2ccc(C#N)cc2)c(C)c1[N+](=O)[O-]` as the compound, how does the activity change, negative = activation read?
Answer: The activity change, negative = activation was -10.5%.

Question: With `C=C(C)C(=O)Nc1cccc(C2=NOC3(C2)C[C@H](C(N)=O)N(C(=O)C(c2ccccc2)c2ccccc2)C3)c1` (some centres not stated) as the compound, how does the activity change, negative = activation read?
Answer: Its activity change, negative = activation is -78.6% (active).

Question: With `COc1ccc2c(c1)CCNC2Cc1ccc(OC)c(O)c1` (configuration not stated) as the compound, how does the activity change, negative = activation read?
Answer: Its activity change, negative = activation is 12.2%.

Question: How did the activity change, negative = activation turn out when `COC(CNC(=O)Cn1ncc2ccsc2c1=O)OC` was run?
Answer: Its activity change, negative = activation is 10.8%.

Question: `CC(C)OCCCNC(=S)N1CCC(C(=O)c2ccc3c(c2)OCCO3)CC1` was tested. Which activity change, negative = activation did it give?
Answer: Its activity change, negative = activation is 17.5%.

Question: For `Cc1ccc(S(=O)(=O)N2CCOCC2)cc1C(=O)NC(=S)N(Cc1ccccc1)C(C)C`, which activity change, negative = activation is on record?
Answer: The activity change, negative = activation was 16.4%.

Question: How did the activity change, negative = activation turn out when `CN(C)S(=O)(=O)c1ccc(C(=O)NCCN=C2NS(=O)(=O)c3ccccc32)cc1` was run?
Answer: The activity change, negative = activation was 4.07%.

Question: For `COc1ccc(C2c3ccc(O)cc3Oc3ncn(CCCO)c(=N)c32)cc1OC` (configuration not stated), which activity change, negative = activation is on record?
Answer: The activity change, negative = activation was 0.56%.

Question: How did the activity change, negative = activation turn out when `Cc1ccc(Nc2nc(CSc3nnc(-c4ccncc4)n3-c3ccccc3C)cs2)cc1` was run?
Answer: Its activity change, negative = activation is 26.5%.

Question: Which activity change, negative = activation does the source give for `CCOc1ccc(N=C2NC(=O)S/C2=C\c2ccc(O)cc2)cc1` here?
Answer: Its activity change, negative = activation is -7.41%.

Question: Which activity change, negative = activation does the source give for `Clc1cccc(-c2nc3nc4ccccc4nc3n2Cc2ccco2)c1` here?
Answer: Its activity change, negative = activation is 21.3%.

Question: How did the activity change, negative = activation turn out when `C=CC1=C(C(=O)O)N2C(=O)[C@@H](NC(=O)/C(=N/OCC(=O)O)c3csc(N)n3)[C@H]2SC1` was run?
Answer: The activity change, negative = activation was -113% (active).

Question: With `O=[N+]([O-])c1ccc2nc(-c3ccccn3)[nH]c2c1` as the compound, how does the activity change, negative = activation read?
Answer: The activity change, negative = activation was 9.21%.

Question: With `CC(=O)CCC(=O)c1ccc2ccccc2c1` as the compound, how does the activity change, negative = activation read?
Answer: Its activity change, negative = activation is 13.2%.

Question: How did the activity change, negative = activation turn out when `CCOCCCNC(=O)c1c[nH]c2cc(C)ccc2c1=O` was run?
Answer: The activity change, negative = activation was 13.4%.

Question: With `COc1ccccc1OCC(=O)Nc1c2c(nn1-c1ccc(F)cc1)CS(=O)(=O)C2` as the compound, how does the activity change, negative = activation read?
Answer: Its activity change, negative = activation is 9.31%.

Question: `Cc1ccc(S(=O)(=O)c2c(N)n(C)c3nc4ccccc4nc23)cc1` was tested. Which activity change, negative = activation did it give?
Answer: The activity change, negative = activation was 18.5%.

Question: Which activity change, negative = activation does the source give for `O=C(CN1C(=O)C2C3C=CC(C3)C2C1=O)NCCc1ccccc1Cl` (configuration not stated) here?
Answer: The activity change, negative = activation was 10.8%.

Question: `O=C(Nc1cccc(-c2nc3ccccc3[nH]2)c1)c1ccc(C(=O)Nc2cccc(-c3nc4ccccc4[nH]3)c2)cc1` was tested. Which activity change, negative = activation did it give?
Answer: Its activity change, negative = activation is -23.1%.

Question: Which activity change, negative = activation does the source give for `N#CC1(C#N)C(C(=O)C23CC4CC(CC(C4)C2)C3)C12CCOCC2` (configuration not stated) here?
Answer: The activity change, negative = activation was 6.87%.

Question: Which activity change, negative = activation does the source give for `O=C(Nc1cccc(C(F)(F)F)c1)c1cnccn1` here?
Answer: Its activity change, negative = activation is 14.9%.
